KB-3-1 tox: kills parental KB-3-1 adenocarcinoma cells | KB-3-1 viability, CellTiter-Glo ATP luminescence, 72 h | Potency, µM (top dose mostly 46.1 µM), usual class: cytotoxic | 400,000 tested, 1.4% active; note: % is set by controls: 0 for no effect and ±100 for the full control effect; nearly all actives have a fitted effect of over 60% in size
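Parental KB-3-1 adenocarcinoma cells in phenol-red-free DMEM with 10% FBS were pin-treated with compounds at several concentrations, incubated 72 h at 37 °C, and viability read by CellTiter-Glo luminescence; concentration-effect curves were fitted after normalization.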
HT1080NT lethal: kills 2HG-producing HT-1080-NT fibrosarcoma cells; AID 686970; HT-1080-NT fibrosarcoma viability, CellTiter-Glo ATP luminescence, 48 h; Potency, µM (titrated, usually from 46.1 µM), for the others: at the top dose activity, negative = less viability, usual class: cytotoxic; 360,000 tested, 1.6% active;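 note: NT is the 2HG producing partner of a matched IDH1 knockdown line; 0% = DMSO-treated cells and -100% = media-only wells without cells; nearly all actives have a fitted effect of over 55% in size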
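Toxicity toward the 2HG-producing NT line was scored as %Activity, normalised to DMSO and no-cell wells, from CellTiter-Glo luminescence after 48 hours' treatment.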
HepG2 tox: counter-screen for TGF-b inhibitors: cytotoxicity in HepG2 cells. HepG2 CAGA-GFP viability, ATP luminescence, 18 h. Potency, µM (series often up to 46.1 µM), without a hit: at the highest dose activity change, negative = cytotoxicity, usual class: cytotoxic. 410,000 tested, 0.76% active. AID 588856
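HepG2 CAGA-GFP cells (1000/well, DMEM with 1% FBS) received compound, then TGF-beta at 500 pg/mL final, and were incubated 18 hours at 37 degrees C. Viability was read by CellTiter-Glo luminescence. Media-only wells were set as complete cell-killing and DMSO as no toxicity.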
HT1080 IDH1KD tx: toxicity to HT-1080 IDH1 knockdown cells (counter line); HT-1080 IDH1 knockdown viability, ATP luminescence, 48 h; Potency, µM (titrated, usually from 46.1 µM), without a hit: at the highest dose activity, negative = toxicity, most hits filed as cytotoxic; 360,000 tested, 2% active; AID 686971;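 note: 0% = DMSO wells and -100% = cell-free medium wells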
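Luminescent ATP read-out (CellTiter-Glo, 10 min at room temperature) after 48 h compound exposure at 37 °C gave viability of IDH1-knockdown HT-1080 cells. Activity was normalised to DMSO and cell-free wells, then fitted as concentration-response curves.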
KB-V1 cytotox: kills drug-selected multidrug resistant KB-V1 cells | KB-V1 MDR cells viability, CellTiter-Glo, 72 h | Potency, µM (top dose mostly 46.1 µM), hits mostly cytotoxic | 400,000 tested, 3.4% active | AID 1347076; note: % is set by controls: 0 for no effect and ±100 for the full control effect; nearly all actives have a fitted effect of over 60% in size
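Drug-selected KB-V1 cells, grown in DMEM lacking phenol red with 10% FBS, receive compound titrations; after three days at 37 degrees C, surviving cell ATP is quantified by CellTiter-Glo luminescence and responses normalized and curve-fitted.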
TGFb SMAD3 inh: inhibitors of TGF-b signaling; Potency, µM (highest dose often 46.1 µM), inactives show at the highest dose activity, negative = inhibition, most hits filed as inhibitors; HepG2 CAGA-GFP TGF-b/SMAD3 reporter, GFP fluorescence, 18 h; TGF-beta stimulated, 500 pg/mL final; 410,000 tested, 1.2% active; note: % is set by controls: 0 for no effect and ±100 for the full control effect; nearly all actives have a fitted effect of over 65% in size
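Cell-based qHTS in HEPG2 carrying a CAGA-GFP Smad reporter; compounds added before 500 pg/mL final TGF-beta, 18 h incubation at 37 degrees C, GFP fluorescence quantified per cell by imaging cytometry.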
* hit, by the source's call; [ ] = another dose, or the depositor's remark. This is a sample that favours compounds with a hit; in the whole collection about 6.6% have one here. Calls come from the whole dose curve; as a rule, active = well fitted curve in the direction sought with a large enough effect; inconclusive = small, poorly fitted or top-dose-only effect, or another doubt; inactive = no such curve, though single readings can be large; an effect the other way counts as inactive or inconclusive. Potency is the fitted concentration of half-maximal effect.

Screening CCOC(=O)/C(=C\C=C\c1ccccc1)NC(=O)c1ccccc1 returned KB-3-1 tox inactive, HT1080NT lethal -2%, HepG2 tox -15%, HT1080 IDH1KD tx -3%, KB-V1 cytotox 4.6µM* and TGFb SMAD3 inh 8%.
COc1ccc(C(=O)NCC(c2ccco2)N2CCc3ccccc32)cc1 (centres undefined) was read as KB-3-1 tox 5.8µM*, HT1080NT lethal 4.1µM*, HepG2 tox 0%, HT1080 IDH1KD tx 5.8µM*, KB-V1 cytotox 7.3µM* and TGFb SMAD3 inh inconclusive.
Cc1cccc(C)c1NC(=O)C(=O)NCC(c1ccc2c(c1)OCO2)N1CCN(C)CC1 (centres undefined) was read as KB-3-1 tox inactive, HepG2 tox -1%, KB-V1 cytotox inactive and TGFb SMAD3 inh -13%.
COc1ccc(OC)c(NC(=O)CS(=O)(=O)c2ccccc2)c1 was read as KB-3-1 tox inactive, HT1080NT lethal -5%, HepG2 tox 10%, HT1080 IDH1KD tx 2%, KB-V1 cytotox 18µM* and TGFb SMAD3 inh -22%.
`CCOc1ccc(C2Nc3ccccc3-c3nnc(SCc4ccccc4)nc3O2)cc1OC` (centres undefined) gave KB-3-1 tox inactive, HepG2 tox -21%, KB-V1 cytotox inactive and TGFb SMAD3 inh 8%.
Screening COc1ccc(-n2c(SCc3ccccc3)nc3c([nH]c4ccccc43)c2=O)cc1 returned KB-3-1 tox inactive, HepG2 tox -22%, KB-V1 cytotox inactive and TGFb SMAD3 inh -5%.
`CCc1cc(C(=O)OC)c(NC(=O)c2cc(Br)cs2)s1` gave KB-3-1 tox inactive, HT1080NT lethal 14%, HepG2 tox 2%, HT1080 IDH1KD tx 0%, KB-V1 cytotox 16µM* and TGFb SMAD3 inh 23%.
CSCC[C@@H](CO)NC(=O)[C@H]1O[C@@H](n2ccc(=O)[nH]c2=O)[C@H](O)[C@@H]1O was read as KB-3-1 tox inactive, HT1080NT lethal 21%, HepG2 tox 12%, HT1080 IDH1KD tx 1%, KB-V1 cytotox inactive and TGFb SMAD3 inh 5%.
For COC(=O)[C@@]12C[C@@H](CC(=O)NCc3ccc(C)o3)C(=O)N(Cc3ccccc3)C1=CCC(C)(C)C2 the results were KB-3-1 tox inactive, HT1080NT lethal -13%, HT1080 IDH1KD tx -19% and KB-V1 cytotox 18µM*.
`NS(=O)(=O)c1ccc(NC(=S)NC(=O)c2cccs2)cc1` gave KB-3-1 tox inactive, HT1080NT lethal 8%, HepG2 tox -11%, HT1080 IDH1KD tx 6%, KB-V1 cytotox inactive and TGFb SMAD3 inh -3%.
`COc1ccc(C(=O)N2CCN(c3nc(C4CC4)nc4sc(C)c(C)c34)CC2)cc1` gave KB-3-1 tox inconclusive, HT1080NT lethal -8%, HepG2 tox -3%, HT1080 IDH1KD tx -8%, KB-V1 cytotox 23µM* and TGFb SMAD3 inh inconclusive.
For O=C(NCCOc1ccccc1)c1cc(C(=O)NCCOc2ccccc2)cc([N+](=O)[O-])c1 the results were KB-3-1 tox inconclusive, HT1080NT lethal 0%, HepG2 tox -2%, HT1080 IDH1KD tx -18%, KB-V1 cytotox 3.7µM* and TGFb SMAD3 inh inconclusive.
COc1ccccc1NS(=O)(=O)c1ccc(OC)c(OC)c1 was read as KB-3-1 tox inactive, HT1080NT lethal 10%, HepG2 tox 2%, HT1080 IDH1KD tx -1%, KB-V1 cytotox inactive and TGFb SMAD3 inh 7%.
Screening Cc1ccc(C(=O)NCCN2C3=NC[C@@H](Cc4ccccc4)N3C[C@H]2Cc2ccc(O)cc2)cc1Br returned KB-3-1 tox inactive, HT1080NT lethal -19%, HepG2 tox 11µM*, HT1080 IDH1KD tx -15%, KB-V1 cytotox inconclusive and TGFb SMAD3 inh 16µM*.
`Cc1ccc(S(=O)(=O)Cc2nc(-c3ccc(C(=O)NCc4ccccc4F)cc3)oc2C)cc1` gave HepG2 tox -43% and TGFb SMAD3 inh -12%.
COc1ccc(NC(C)C(=O)N/N=C/c2ccc([N+](=O)[O-])s2)cc1 (centres undefined) was read as KB-3-1 tox inactive, HT1080NT lethal -21%, HepG2 tox 18µM*, HT1080 IDH1KD tx -4%, KB-V1 cytotox inconclusive and TGFb SMAD3 inh 13µM*.
For COCCNC(=O)C(c1cccs1)N(C(=O)Cn1nnc2ccccc21)c1ccccc1 (centres undefined) the results were KB-3-1 tox inactive, HT1080NT lethal 16%, HepG2 tox -3%, HT1080 IDH1KD tx 18%, KB-V1 cytotox inactive and TGFb SMAD3 inh -8%.
O=C(NCc1ccccc1Cl)c1cc2c(s1)-c1ccc(Cl)cc1SC2 was read as KB-3-1 tox inactive, HepG2 tox -8%, KB-V1 cytotox inactive and TGFb SMAD3 inh 0%.
For Cc1cc(C)n2nc(SCC(=O)Nc3ccccc3)nc2n1 the results were KB-3-1 tox inactive, HT1080NT lethal 3%, HepG2 tox -5%, HT1080 IDH1KD tx 10%, KB-V1 cytotox inconclusive and TGFb SMAD3 inh -4%.
Screening Cc1sc2ncnc(NCC3COc4ccccc4O3)c2c1C (centres undefined) returned KB-3-1 tox inactive, HT1080NT lethal -14%, HepG2 tox -31%, HT1080 IDH1KD tx inconclusive, KB-V1 cytotox inactive and TGFb SMAD3 inh inconclusive.
`CCOC(=O)c1cccc(NC(=O)CCS(=O)(=O)c2cccs2)c1` gave KB-3-1 tox inactive, HT1080NT lethal 3%, HepG2 tox 3%, HT1080 IDH1KD tx 2%, KB-V1 cytotox 21µM* and TGFb SMAD3 inh -18%.
Cc1ccccc1-c1ccc(C(=O)NCc2ccccc2)o1 was read as KB-3-1 tox inactive, HT1080NT lethal -1%, HepG2 tox 0%, HT1080 IDH1KD tx 0%, KB-V1 cytotox inactive and TGFb SMAD3 inh 2%.
For O=S(=O)(Nc1nc2ccccc2nc1Nc1cccc(S(=O)(=O)N2CCCCC2)c1)c1ccccc1 the results were KB-3-1 tox 15µM*, HT1080NT lethal 6.5µM*, HepG2 tox -40%, HT1080 IDH1KD tx inconclusive, KB-V1 cytotox 7.3µM* and TGFb SMAD3 inh 71%.

Screens deposited in PubChem BioAssay by National Center for Advancing Translational Sciences (NCATS).
